Values joined by “and” are separate entries in the source; they are usually repeats but may differ in a detail not shown here. Identical values can stand only once. Active and inactive are the calls of the source. The calls were made as follows: active = hit-call score of the fitted dose curve at least 0.9, where 1 is the maximum; inactive = score below 0.9.

One may read the AC50 as the concentration at which the activity in the assay is half-maximal.

Read-out in this experiment: Urokinase-type plasminogen activator receptor (uPAR), PLAUR (gene 5329)
Kind of experiment: BSK_BE3C_uPAR: BioMAP Diversity Plus: BE3C Assay for Urokinase-type plasminogen activator receptor (uPAR) Biomarker Activity (AID 2283039).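 As to outcome: cells exposed to compound for one day before measurement.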 The conditions noted are these: primary human bronchial epithelial cells; actives raise or lower the signal. How it is done:
BSK_BE3C is a cell-based, multiplexed-readout assay that uses bronchial epithelial cell, a human lung primary cell, with measurements taken at 24 hours after chemical dosing in a 96-well plate.BSK_BE3CAR is an assay component measured in the BSK_BE3C assay. It measures uPAR antibody related to regulation of gene expression using ELISA technology.Data from the assay component BSK_BE3CAR was analyzed into 1 assay endpoint. This assay endpoint, BSK_BE3CAR, was analyzed with bidirectional fitting relative to DMSO as the negative control and baseline of activity. Using a type of binding reporter, gain or loss-of-signal activity can be used to understand changes in the signaling as they relate to the gene PLAUR. Furthermore, this assay endpoint can be referred to as a primary readout, because this assay has produced multiple assay endpoints where this one serves a signaling function. To generalize the intended target to other relatable targets, this assay endpoint is annotated to the cytokine intended target family, where the subfamily is plasmogen activator.
The levels of cell surface (or secreted, indicated by the prefix "s") biomarker endpoints were measured by ELISA. Overt cytotoxicity to cells in confluent adherent cultures (all systems other than the BT system) was assessed by measuring total protein levels using sulforhodamine B (SRB) staining in parallel cultures at the time of biomarker measurements, indicated as SRB endpoints. For proliferation assays for adherent cell types, individual cell types are cultured at sub-confluence and relative cell numbers quantified by SRB staining at time points optimized for each system (48 h: 3C and CASM3C systems; 72 h: BT and HDF3CGF systems; 96 h: SAg system). SRB was performed by staining cells with 0.1% SRB after fixation with 10% TCA and reading wells at 560 nm.Viability and proliferation of PBMC (T cells) was quantified by Alamar Blue reduction for the SAg and BT systems. For PBMC viability (referred to as PBMC Cytotoxicity within the assay endpoint names), cells were plated (75,000/well in a 96-well plate) and then chemical samples added for 1 h before addition of activators, SEB and TSST-1 (20 ng/mL final concentration each). Cells were incubated for 90 h. Then, Alamar Blue (20 uL/well) (Invitrogen, Cat DAL1100) was added for 6 h, and the plates were read with a fluorescence microplate reader at 546/580 nm (excitation/emission). For PBMC proliferation, cells were plated and activated as above but incubated for only 16 h prior to addition of Alamar Blue. Plates were read after 6 h.
With `CC(C)(C)C(O)C(Oc1ccc(-c2ccccc2)cc1)n1cncn1` (stereo not drawn), the outcome was inactive.

In the case of `Cc1ccc(OP(=O)(Oc2ccc(C)cc2)Oc2ccc(C)cc2)cc1` (tested in a mixture with another compound), the AC50 was 4.16 µM (active).

For `CC(C)COP(=O)(OCC(C)C)OCC(C)C`, the outcome was inactive.

Consider `O=C1C=CC(=O)C=C1`, for which the outcome was inactive.

Take `COCC(=O)N(c1c(C)cccc1C)N1CCOC1=O`: the outcome was inactive.

In the case of `O=c1c2ccccc2c(=O)c2c1cc(Cl)c1[nH]c3c([nH]c12)c(Cl)cc1c(=O)c2ccccc2c(=O)c13`, the outcome was inactive.

In the case of `COC(C)(C)CCC[C@H](C)C/C=C/C(C)=C/C(=O)OC(C)C`, the outcome was inactive.

In the case of `O=[N+]([O-])C=Cc1ccccc1`, the concentration at half-maximal activity (AC50) is 5.37 µM (active).

Consider `Oc1cc(Cl)ccc1Cl`, for which the outcome was inactive.

`Nc1ccc(-c2ccc(N)c(N)c2)cc1N`: the result was inactive.

`CC(=O)/C=C/c1ccccc1`: the result was inactive.

As to `CCc1cc(C)cc(CC)c1-c1c(OC(=O)C(C)(C)C)n2n(c1=O)CCOCC2`, the outcome was inactive.

In the case of `CC1(C)[C@H](C(=O)O[C@H](C#N)c2cccc(Oc3ccccc3)c2)[C@@H]1C=C(Br)Br`, the outcome was inactive.

For `O=S(=O)(c1ccccc1)c1ccccc1`, the result was inactive.

Regarding `CCCC[N+](CCCC)(CCCC)CCCC`, the result was inactive.

As to `O=C(O)CCCc1ccc(N(CCCl)CCCl)cc1`, the outcome was inactive.

Consider `CCC(C)c1cc([N+](=O)[O-])cc([N+](=O)[O-])c1OC(=O)C=C(C)C` (stereo not drawn), for which the AC50 is 32.8 µM (active).

With `CC(C)(C)C(=O)CCl`, the outcome was inactive.

With `O=[N+]([O-])O`, the outcome was inactive.

On to `Oc1ccc(C2(c3ccc(O)cc3)c3ccccc3-c3ccccc32)cc1`, for which the AC50 was 5.37 µM (active) and 5.3 µM (active).

With `O=P1(NCCCl)OCCCN1CCCl` (stereo not drawn), the outcome was inactive.

Regarding `C=CCN(CC=C)C(=O)C(Cl)Cl`, the result was inactive.

Regarding `CNC(=O)Oc1cc(C)c(SC)c(C)c1`, the result was inactive.

On to `CCCOC(=O)c1ccccc1C(=O)OCCC`, for which the result was inactive.

Turning to `CC(C)CCCCCCCOC(=O)c1ccccc1C(=O)OCCCCCCCC(C)C`, the result was inactive.

Turning to `O=[N+]([O-])c1ccc(Cl)cc1`, the result was inactive.

For the compound `N#CCCCCC#N`, the outcome was inactive.

Consider `O=C1C(Cl)=C(Cl)C(=O)C(Cl)=C1Cl`, for which the AC50 is 29.2 µM (active).

In the case of `O=C(CCl)c1ccccc1`, the outcome was inactive.

On to `CC(C)(c1cc(Cl)c(O)c(Cl)c1)c1cc(Cl)c(O)c(Cl)c1`, for which the AC50 was 5.31 µM (active).

Turning to `COc1ccc(CO)cc1`, the result was inactive.

`CCCCCCCCCCCC#N`: the result was inactive.

For `O=c1[nH]c(Cl)c(Cl)cc1Cl`, the outcome was inactive.

For the compound `CC(C)CCCCCCCOP(=O)(Oc1ccccc1)Oc1ccccc1`, the result was inactive.

On to `C=CC(=O)OCC(CC)CCCC` (stereo not drawn), for which the result was inactive.

In the case of `Clc1ccc(-c2ccccc2)cc1`, the outcome was inactive.

Consider `[Cd+2].[Cl-].[Cl-]`, for which the result was inactive.

`c1ccc(Nc2ccc3ccccc3c2)cc1`: the result was inactive.

The values are drawn from PubChem BioAssay (EPA / NIEHS).
